# In ChEMBL document CHEMBL1961873, “Compounds: GSK PKIS; Assays: Nanosyn kinase panel” (2012):
# Key:
# [1] = molecular target: 5'-AMP-activated protein kinase catalytic subunit alpha-2 (Homo sapiens) (UniProt P54646); conditions: at 1 µM
# [2] = molecular target: T1, NUAK family SNF1-like kinase 1 (Homo sapiens) (UniProt O60285); conditions: at 0.1 µM
# T1 sequence (whole entry): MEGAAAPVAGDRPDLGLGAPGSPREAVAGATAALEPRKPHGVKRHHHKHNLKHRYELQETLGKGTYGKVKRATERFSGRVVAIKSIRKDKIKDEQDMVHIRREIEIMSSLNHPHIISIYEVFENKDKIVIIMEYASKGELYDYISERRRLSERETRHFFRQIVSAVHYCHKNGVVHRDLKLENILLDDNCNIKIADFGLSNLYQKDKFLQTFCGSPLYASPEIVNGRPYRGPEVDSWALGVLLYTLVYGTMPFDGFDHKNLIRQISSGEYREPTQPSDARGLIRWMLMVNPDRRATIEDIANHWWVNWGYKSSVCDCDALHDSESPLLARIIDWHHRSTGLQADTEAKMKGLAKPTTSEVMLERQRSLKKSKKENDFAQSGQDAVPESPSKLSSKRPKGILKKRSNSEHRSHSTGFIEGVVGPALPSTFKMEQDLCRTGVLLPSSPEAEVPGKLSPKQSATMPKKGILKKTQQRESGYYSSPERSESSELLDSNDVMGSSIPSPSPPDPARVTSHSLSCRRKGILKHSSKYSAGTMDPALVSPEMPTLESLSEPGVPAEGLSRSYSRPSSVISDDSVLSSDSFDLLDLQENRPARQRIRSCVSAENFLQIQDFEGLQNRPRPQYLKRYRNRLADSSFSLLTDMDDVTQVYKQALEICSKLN
# [3] = molecular target: T1, NUAK family SNF1-like kinase 1 (Homo sapiens); conditions: at 1 µM
# [4] = molecular target: T2, Serine/threonine-protein kinase BRSK1 (Homo sapiens) (UniProt Q8TDC3); conditions: at 0.1 µM
# T2 sequence (whole entry): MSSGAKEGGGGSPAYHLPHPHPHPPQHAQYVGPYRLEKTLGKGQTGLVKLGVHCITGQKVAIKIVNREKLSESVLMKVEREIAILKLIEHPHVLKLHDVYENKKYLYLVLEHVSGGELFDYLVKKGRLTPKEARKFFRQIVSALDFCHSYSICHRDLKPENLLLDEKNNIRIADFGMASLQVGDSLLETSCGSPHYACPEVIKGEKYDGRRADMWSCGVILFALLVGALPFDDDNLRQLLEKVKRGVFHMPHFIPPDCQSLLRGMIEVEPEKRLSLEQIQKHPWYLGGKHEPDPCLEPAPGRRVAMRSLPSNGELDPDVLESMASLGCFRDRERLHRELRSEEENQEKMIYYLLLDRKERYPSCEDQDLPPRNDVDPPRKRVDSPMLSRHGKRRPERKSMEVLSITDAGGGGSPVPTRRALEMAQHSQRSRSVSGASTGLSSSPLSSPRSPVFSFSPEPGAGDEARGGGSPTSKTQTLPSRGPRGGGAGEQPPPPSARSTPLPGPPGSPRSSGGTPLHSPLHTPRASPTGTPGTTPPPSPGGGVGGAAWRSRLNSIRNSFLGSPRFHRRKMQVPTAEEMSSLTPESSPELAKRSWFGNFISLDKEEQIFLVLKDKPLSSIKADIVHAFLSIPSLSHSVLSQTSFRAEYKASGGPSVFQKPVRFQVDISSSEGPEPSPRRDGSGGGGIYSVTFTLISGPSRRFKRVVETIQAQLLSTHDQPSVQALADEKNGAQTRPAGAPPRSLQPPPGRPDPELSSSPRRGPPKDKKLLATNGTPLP
# [5] = molecular target: T2, Serine/threonine-protein kinase BRSK1 (Homo sapiens); conditions: at 1 µM
# [6] = molecular target: T3, Serine/threonine-protein kinase BRSK2 (Homo sapiens) (UniProt Q8IWQ3); conditions: at 0.1 µM
# T3 sequence (whole entry): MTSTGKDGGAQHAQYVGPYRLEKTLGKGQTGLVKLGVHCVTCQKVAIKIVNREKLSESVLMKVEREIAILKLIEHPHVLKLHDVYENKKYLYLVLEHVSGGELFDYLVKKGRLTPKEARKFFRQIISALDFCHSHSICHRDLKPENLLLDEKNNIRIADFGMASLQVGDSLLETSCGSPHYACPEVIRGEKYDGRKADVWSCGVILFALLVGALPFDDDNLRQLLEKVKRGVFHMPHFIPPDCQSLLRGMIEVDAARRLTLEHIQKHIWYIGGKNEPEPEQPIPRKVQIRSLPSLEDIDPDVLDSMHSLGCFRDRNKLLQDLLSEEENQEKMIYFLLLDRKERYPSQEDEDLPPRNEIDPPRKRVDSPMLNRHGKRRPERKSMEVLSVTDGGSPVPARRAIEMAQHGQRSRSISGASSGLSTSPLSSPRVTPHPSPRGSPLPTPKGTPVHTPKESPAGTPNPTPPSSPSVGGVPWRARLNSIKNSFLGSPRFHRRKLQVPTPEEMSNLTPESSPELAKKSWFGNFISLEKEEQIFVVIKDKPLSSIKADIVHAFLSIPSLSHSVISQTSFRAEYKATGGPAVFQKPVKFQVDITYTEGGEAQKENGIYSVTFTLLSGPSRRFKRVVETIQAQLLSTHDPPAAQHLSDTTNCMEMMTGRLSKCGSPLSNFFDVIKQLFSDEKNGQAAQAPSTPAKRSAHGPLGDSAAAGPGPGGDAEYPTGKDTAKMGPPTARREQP
# [7] = molecular target: T3, Serine/threonine-protein kinase BRSK2 (Homo sapiens); conditions: at 1 µM
# [8] = molecular target: Calcium/calmodulin-dependent protein kinase type 1D (Homo sapiens) (UniProt Q8IU85); conditions: at 0.1 µM
# [9] = molecular target: Calcium/calmodulin-dependent protein kinase type 1D (Homo sapiens) (UniProt Q8IU85); conditions: at 1 µM
# [10] = molecular target: Calcium/calmodulin-dependent protein kinase type II subunit alpha (Homo sapiens) (UniProt Q9UQM7); conditions: at 0.1 µM
# [11] = molecular target: Calcium/calmodulin-dependent protein kinase type II subunit alpha (Homo sapiens) (UniProt Q9UQM7); conditions: at 1 µM
# [12] = molecular target: Calcium/calmodulin-dependent protein kinase type II subunit delta (Homo sapiens) (UniProt Q13557); conditions: at 0.1 µM
# [13] = molecular target: Calcium/calmodulin-dependent protein kinase type II subunit delta (Homo sapiens) (UniProt Q13557); conditions: at 1 µM
# [14] = molecular target: T4, Calcium/calmodulin-dependent protein kinase type IV (Homo sapiens) (UniProt Q16566); conditions: at 0.1 µM
# T4 sequence (whole entry): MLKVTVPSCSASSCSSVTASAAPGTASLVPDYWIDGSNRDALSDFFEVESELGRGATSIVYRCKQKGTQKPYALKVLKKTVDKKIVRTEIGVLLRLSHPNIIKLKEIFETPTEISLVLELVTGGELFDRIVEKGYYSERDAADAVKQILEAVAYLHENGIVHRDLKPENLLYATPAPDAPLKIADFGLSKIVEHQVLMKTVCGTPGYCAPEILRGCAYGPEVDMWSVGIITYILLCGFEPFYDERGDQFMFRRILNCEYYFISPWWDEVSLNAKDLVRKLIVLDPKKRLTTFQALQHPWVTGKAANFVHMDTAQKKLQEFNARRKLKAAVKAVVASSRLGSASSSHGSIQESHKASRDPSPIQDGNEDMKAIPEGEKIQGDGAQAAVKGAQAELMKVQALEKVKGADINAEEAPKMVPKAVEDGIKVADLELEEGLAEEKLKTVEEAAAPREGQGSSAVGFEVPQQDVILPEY
# [15] = molecular target: T4, Calcium/calmodulin-dependent protein kinase type IV (Homo sapiens); conditions: at 1 µM
# [16] = molecular target: T5, Serine/threonine-protein kinase Chk1 (Homo sapiens) (UniProt O14757); conditions: at 0.1 µM
# T5 sequence (whole entry): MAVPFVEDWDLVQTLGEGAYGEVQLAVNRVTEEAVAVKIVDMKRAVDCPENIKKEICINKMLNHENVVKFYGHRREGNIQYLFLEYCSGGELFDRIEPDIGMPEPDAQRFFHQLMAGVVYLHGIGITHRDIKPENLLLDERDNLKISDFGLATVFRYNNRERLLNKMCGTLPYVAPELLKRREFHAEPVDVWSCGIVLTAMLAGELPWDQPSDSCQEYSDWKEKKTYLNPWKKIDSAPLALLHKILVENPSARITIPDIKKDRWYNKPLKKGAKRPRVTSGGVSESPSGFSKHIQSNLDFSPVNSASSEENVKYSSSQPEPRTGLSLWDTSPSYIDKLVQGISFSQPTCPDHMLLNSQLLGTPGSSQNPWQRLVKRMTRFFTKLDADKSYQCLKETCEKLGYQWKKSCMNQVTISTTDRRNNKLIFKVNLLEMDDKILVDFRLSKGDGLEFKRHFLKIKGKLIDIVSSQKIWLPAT
# [17] = molecular target: T5, Serine/threonine-protein kinase Chk1 (Homo sapiens); conditions: at 1 µM
# [18] = molecular target: Serine/threonine-protein kinase Chk2 (Homo sapiens) (UniProt O96017); conditions: at 0.1 µM
# [19] = molecular target: Serine/threonine-protein kinase Chk2 (Homo sapiens) (UniProt O96017); conditions: at 1 µM
# [20] = molecular target: Death-associated protein kinase 1 (Homo sapiens) (UniProt P53355); conditions: at 0.1 µM;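 note: reported figure is the mean inhibition of DAPK1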
# Death-associated protein kinase 1 (Homo sapiens), sequence (P53355 whole entry, looked up): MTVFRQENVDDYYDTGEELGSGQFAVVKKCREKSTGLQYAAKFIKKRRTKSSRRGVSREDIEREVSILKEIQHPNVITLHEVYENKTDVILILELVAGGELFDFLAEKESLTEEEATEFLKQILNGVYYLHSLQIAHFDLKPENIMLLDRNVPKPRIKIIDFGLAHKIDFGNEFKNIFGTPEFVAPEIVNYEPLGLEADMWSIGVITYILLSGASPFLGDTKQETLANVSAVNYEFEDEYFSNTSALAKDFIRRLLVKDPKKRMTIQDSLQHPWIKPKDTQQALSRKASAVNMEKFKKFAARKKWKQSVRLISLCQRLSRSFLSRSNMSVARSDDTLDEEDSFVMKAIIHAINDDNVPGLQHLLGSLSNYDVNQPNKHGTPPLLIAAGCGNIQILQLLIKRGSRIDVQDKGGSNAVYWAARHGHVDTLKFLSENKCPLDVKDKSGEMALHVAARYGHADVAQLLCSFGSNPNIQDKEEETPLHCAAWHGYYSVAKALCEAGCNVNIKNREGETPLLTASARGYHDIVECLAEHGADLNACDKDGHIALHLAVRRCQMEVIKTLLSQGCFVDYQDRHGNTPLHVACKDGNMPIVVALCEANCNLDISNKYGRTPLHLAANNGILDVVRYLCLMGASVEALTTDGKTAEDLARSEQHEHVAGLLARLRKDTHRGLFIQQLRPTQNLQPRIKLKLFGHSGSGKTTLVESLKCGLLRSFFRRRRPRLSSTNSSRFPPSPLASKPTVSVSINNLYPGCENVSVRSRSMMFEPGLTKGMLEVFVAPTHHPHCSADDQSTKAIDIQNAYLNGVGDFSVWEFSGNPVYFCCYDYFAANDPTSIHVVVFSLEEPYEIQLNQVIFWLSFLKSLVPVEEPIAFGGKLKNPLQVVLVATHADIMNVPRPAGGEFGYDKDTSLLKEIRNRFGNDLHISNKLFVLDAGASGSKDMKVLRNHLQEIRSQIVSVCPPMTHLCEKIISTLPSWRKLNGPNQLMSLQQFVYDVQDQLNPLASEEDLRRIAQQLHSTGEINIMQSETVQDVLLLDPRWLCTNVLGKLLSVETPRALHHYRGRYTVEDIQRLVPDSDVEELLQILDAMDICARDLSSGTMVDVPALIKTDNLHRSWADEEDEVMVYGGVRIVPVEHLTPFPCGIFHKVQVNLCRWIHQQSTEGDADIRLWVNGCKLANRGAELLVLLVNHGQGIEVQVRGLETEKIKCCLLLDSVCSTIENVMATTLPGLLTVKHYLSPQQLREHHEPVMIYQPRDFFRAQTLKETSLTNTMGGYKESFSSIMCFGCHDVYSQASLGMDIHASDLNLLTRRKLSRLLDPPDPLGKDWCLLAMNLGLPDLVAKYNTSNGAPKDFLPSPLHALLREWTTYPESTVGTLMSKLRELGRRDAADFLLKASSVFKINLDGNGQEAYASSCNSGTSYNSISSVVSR
# Calcium/calmodulin-dependent protein kinase type II subunit delta (Homo sapiens), sequence (Q13557 whole entry): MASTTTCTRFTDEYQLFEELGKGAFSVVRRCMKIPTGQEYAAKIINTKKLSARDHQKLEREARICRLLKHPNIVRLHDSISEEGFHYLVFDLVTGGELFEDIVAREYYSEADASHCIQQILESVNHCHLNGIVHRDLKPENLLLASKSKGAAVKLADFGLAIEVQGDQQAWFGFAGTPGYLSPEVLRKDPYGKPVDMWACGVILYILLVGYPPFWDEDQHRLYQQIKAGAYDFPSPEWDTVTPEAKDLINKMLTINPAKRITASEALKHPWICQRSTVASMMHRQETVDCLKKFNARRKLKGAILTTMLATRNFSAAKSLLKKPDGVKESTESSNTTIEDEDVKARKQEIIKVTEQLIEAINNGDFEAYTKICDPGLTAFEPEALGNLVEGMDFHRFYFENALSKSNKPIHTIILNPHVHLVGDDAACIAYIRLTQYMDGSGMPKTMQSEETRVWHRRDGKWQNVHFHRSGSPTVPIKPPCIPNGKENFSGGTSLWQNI
# 5'-AMP-activated protein kinase catalytic subunit alpha-2 (Homo sapiens), sequence (P54646 whole entry, looked up): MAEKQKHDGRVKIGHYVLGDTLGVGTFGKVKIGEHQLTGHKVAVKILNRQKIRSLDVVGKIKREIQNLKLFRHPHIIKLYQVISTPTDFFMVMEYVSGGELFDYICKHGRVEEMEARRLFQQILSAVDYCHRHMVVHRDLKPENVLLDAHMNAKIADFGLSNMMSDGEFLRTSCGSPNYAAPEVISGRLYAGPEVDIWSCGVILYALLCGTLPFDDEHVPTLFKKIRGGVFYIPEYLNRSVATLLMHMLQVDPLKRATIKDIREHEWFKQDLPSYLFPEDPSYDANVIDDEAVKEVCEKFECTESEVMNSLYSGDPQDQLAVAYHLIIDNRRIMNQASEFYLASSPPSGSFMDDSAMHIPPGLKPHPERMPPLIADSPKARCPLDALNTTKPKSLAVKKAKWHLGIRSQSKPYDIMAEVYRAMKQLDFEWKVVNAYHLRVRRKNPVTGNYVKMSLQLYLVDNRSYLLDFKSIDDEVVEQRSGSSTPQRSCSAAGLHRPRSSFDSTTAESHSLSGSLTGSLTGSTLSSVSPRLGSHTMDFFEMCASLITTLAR
# Calcium/calmodulin-dependent protein kinase type II subunit alpha (Homo sapiens), sequence (Q9UQM7 whole entry): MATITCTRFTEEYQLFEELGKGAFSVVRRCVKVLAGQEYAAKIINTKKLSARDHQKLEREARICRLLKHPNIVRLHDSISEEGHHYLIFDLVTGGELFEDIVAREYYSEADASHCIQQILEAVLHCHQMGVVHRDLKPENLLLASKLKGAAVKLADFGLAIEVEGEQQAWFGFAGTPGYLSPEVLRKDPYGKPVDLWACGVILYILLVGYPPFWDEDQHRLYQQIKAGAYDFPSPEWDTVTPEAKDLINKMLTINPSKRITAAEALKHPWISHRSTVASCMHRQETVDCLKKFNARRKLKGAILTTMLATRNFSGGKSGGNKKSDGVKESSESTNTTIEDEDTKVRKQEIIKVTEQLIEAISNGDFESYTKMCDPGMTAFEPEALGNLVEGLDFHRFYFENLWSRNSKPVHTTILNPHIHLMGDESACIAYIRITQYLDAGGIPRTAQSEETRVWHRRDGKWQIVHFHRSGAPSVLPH
# Serine/threonine-protein kinase Chk2 (Homo sapiens), sequence (O96017 whole entry): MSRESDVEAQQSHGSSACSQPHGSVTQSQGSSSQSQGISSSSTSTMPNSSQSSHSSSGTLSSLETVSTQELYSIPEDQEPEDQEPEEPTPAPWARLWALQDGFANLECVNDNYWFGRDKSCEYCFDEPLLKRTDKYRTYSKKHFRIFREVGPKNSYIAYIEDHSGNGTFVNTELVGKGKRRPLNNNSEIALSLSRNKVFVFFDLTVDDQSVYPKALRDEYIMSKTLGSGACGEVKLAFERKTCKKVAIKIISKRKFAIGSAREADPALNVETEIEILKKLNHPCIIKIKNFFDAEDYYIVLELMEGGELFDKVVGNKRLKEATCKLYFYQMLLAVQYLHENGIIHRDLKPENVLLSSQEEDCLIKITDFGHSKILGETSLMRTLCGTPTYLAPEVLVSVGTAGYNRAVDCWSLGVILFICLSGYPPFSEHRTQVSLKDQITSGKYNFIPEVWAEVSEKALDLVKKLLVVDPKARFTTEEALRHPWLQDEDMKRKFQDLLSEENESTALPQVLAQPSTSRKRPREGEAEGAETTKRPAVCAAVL
# Calcium/calmodulin-dependent protein kinase type 1D (Homo sapiens), sequence (Q8IU85 whole entry, looked up): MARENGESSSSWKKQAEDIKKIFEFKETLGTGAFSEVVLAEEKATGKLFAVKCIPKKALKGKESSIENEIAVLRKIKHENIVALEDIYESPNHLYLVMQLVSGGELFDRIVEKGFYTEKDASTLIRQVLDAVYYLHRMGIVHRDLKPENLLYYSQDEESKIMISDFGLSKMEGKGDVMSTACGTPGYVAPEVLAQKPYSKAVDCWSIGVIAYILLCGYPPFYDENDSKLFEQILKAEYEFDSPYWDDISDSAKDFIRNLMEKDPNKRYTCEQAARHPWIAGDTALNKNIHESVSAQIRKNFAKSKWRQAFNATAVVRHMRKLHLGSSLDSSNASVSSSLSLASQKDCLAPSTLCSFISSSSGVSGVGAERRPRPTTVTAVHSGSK
Compound,inhibition [1] [%],inhibition [2] [%],inhibition [3] [%],inhibition [4] [%],inhibition [5] [%],inhibition [6] [%],inhibition [7] [%],inhibition [8] [%],inhibition [9] [%],inhibition [10] [%],inhibition [11] [%],inhibition [12] [%],inhibition [13] [%],inhibition [14] [%],inhibition [15] [%],inhibition [16] [%],inhibition [17] [%],inhibition [18] [%],inhibition [19] [%],inhibition [20] [%]
CNC(=O)c1cncc(/C=C/c2ccccc2C)c1,6.66,2.2,9.32,2.32,15,3.54,17.4,-0.17,-0.91,4.14,3.24,2.3,3.14,-1.31,-2.38,5.89,5.73,2.11,3.83,6.54
COc1cc(N2CCN(C(C)C)CC2)ccc1Nc1nc(Nc2cccc(F)c2C(=O)O)c2cc[nH]c2n1,2.95,5.3,5.91,-0.39,0.33,1.72,3.39,-0.23,4.47,3.99,4.14,3.26,6.33,-2.13,-1.74,1.97,6.1,4.99,26.3,3.88
CN(C)CCNC(=O)Nc1ccc(N(C)c2ccnc(Nc3ccc(CS(C)(=O)=O)cc3)n2)cc1,7.2,14.5,57.9,2.43,5.89,2.14,4.34,0.53,1.18,4.92,4.63,4.54,5.02,0.83,-0.68,3.83,0.79,3.72,11.9,3.93
CC(C)c1ccc(-c2cc(-c3c[nH]nc3-c3ccccn3)ccn2)cc1,2.31,-1.39,0.75,0.75,-0.92,0.14,0.33,-0.78,0.06,-0.6,-0.49,-0.8,1.63,0.73,1.62,-0.13,1.92,0.27,0.77,0.1
c1ccc(-c2n[nH]cc2-c2ccnc(-c3ccc(OCCn4ccnc4)cc3)c2)nc1,1.29,-0.74,7.14,0.8,1.98,0.62,4.44,-0.08,0.91,-3.32,-1.38,-0.35,0.74,0.1,-0.86,-5.5,-4.71,-3.83,-2.77,-7.91
c1cnn2ncc(-c3ccnc(NCCCN4CCOCC4)n3)c2c1,2.36,-0.66,0.6,0.82,1.97,1.69,1.28,-0.6,-0.17,2.86,6.81,3.65,3.72,-0.02,-0.41,0.25,1.83,2.74,3.47,-0.4
CS(=O)(=O)Nc1ccc(-c2ccc3c(NC(=O)C4CC4)n[nH]c3c2)cc1,40,-6.19,2.46,3.42,5.22,2.03,4.96,0.46,1.58,4.36,3.84,3.65,3.38,-0.67,-0.43,1.65,1.61,4.58,7.38,2.51
